Screens from PubChem BioAssay.
Sampled rows, rich in hits. Any-hit rate of the full collection: about 3.1%.
EPAC1 agonist: validation of human EPAC1 agonists; O95398; EPAC1 Rap1b BODIPY-GDP exchange, fluorescence; Potency, µM, without a hit: max response, positive = active, hits mostly activators; 16,000 compounds, 1% hits; AID 1645883; also: nearly all actives have a fitted effect of over 70% in size
EPAC2 antag: validation of human EPAC2 antagonists | Q8WZA2 | EPAC2 Rap1B BODIPY-GDP exchange, fluorescence | Potency, µM (titrated, usually from 112 µM), inactives show at the top dose activity, negative = inhibition, hits mostly inhibitors | 16,000 compounds, 1.7% hits;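 also: 100% = activation by cAMP agonist control; nearly all actives have a fitted effect of over 40% in size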
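Normalized against a 6.5 mM cAMP agonist control, compounds were tested on 100 nM EPAC2 exchanging Rap1B-bound BODIPY-GDP (250 nM) for 50 uM GDP. Fluorescence drop (ex 480, em 540 nm) was tracked at room temperature over 30 min at 5-min intervals.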
* = called active by the depositor; ? = inconclusive; ! = a repeat was not active; [ ] = another dose, or the depositor's remark. Calls follow the shape of the dose curve; as a rule, active = well fitted curve in the direction sought with a large enough effect; inconclusive = small, poorly fitted or top-dose-only effect, or another doubt; inactive = no such curve, though single readings can be large; an effect the other way counts as inactive or inconclusive. Unless noted, % is scaled to controls: 0 for no effect and ±100 for the full control effect; potency is read from the fitted curve at half-maximal effect.

SMILES	EPAC1 agonist	EPAC2 antag
C[C@]12CC[C@H]3[C@@H](CCC4=CC(=O)CC[C@@]43C)[C@@H]1CC[C@H]2O	17%	-37%
CN[C@@]1(c2ccccc2Cl)CCCCC1=O	1%	6%
CCCCCCCCCC(CC)c1ccc(S(=O)(=O)O)cc1 (centres undefined)	-196%	56µM*!
CCCCCCCCCc1ccc(O)cc1	?	45µM*
CCCCN(CC)c1c([N+](=O)[O-])cc(C(F)(F)F)cc1[N+](=O)[O-]	?	-33%
N#CC(C#N)=NNc1ccc(OC(F)(F)F)cc1	-41%	40µM*
O=C1C(I)=CC(=C(c2cc(I)c(O)c(I)c2)c2ccccc2C(=O)O)C=C1I	7%	45µM*!
COc1cc2occc2c2oc(=O)ccc12	?	15%
NCCc1ccc(O)cc1	5%	-20%
NC[C@H](CS(=O)(=O)O)c1ccc(Cl)cc1	2%	-17%
C[C@H]1CC[C@]2(NC1)O[C@H]1C[C@H]3[C@@H]4CC[C@H]5C[C@@H](O[C@@H]6O[C@H](CO)[C@H](O[C@@H]7O[C@H](CO)[C@@H](O)[C@H](O[C@@H]8OC[C@@H](O)[C@H](O)[C@H]8O)[C@H]7O[C@@H]7O[C@H](CO)[C@@H](O)[C@H](O)[C@H]7O)[C@H](O)[C@H]6O)CC[C@]5(C)[C@H]4CC[C@]3(C)[C@H]1[C@@H]2C	-3%	-4%
ClC1=C(Cl)[C@]2(Cl)[C@@H]3[C@H]4C[C@H]([C@@H]5O[C@H]45)[C@@H]3[C@@]1(Cl)C2(Cl)Cl	4%	-11%
CCCCCCC(=O)O[C@H]1CC[C@H]2[C@@H]3CC[C@H]4CC(=O)C=C(C)[C@]4(C)[C@H]3CC[C@]12C	-28%	-8%
Cc1ccccc1-n1c(CF)nc2ccc(N)cc2c1=O	-1%	7%
O=C1CS[C@@H](c2ccccc2Cl)c2cc(Cl)ccc2N1	6%	32µM*
CCC(C)(C)c1ccc(O)cc1	-17%	-11%
C[C@]12C=CC(=O)C=C1CC[C@@H]1[C@@H]2CC[C@]2(C)OC(=O)CC[C@@H]12	-17%	-5%
CC[C@@]1(O)CC(O)c2c(cc3c(c2O)C(=O)c2c(O)ccc(O)c2C3=O)C1C(=O)OC (some centres undefined)	112µM*	38%
CCOC(=O)[C@]12Cc3cc(OC)c(OC)cc3[C@H]1N(Cc1ccccc1)C(=O)c1ccccc12	-42%	-3%
C[C@]12CC[C@@H]3c4ccc(OC(=O)N(CCCl)CCCl)cc4CC[C@H]3[C@@H]1CC[C@@H]2OP(=O)(O)O	?	29%
CCCCCCCCCCCCCCCC[N+](C)(C)C	-47%	40µM*!
CC[C@]1(O)CC(O[C@@H]2CC(N(C)C)C(O)C(C)O2)c2c(cc3c(c2O)C(=O)c2c(O)cccc2C3=O)C1C(=O)OC (some centres undefined)	?	21%
CN1CC[C@]23c4c5ccc(O)c4O[C@H]2[C@@H](O)CC[C@H]3[C@H]1C5	-1%	30%[239 µM]
CCN1C[C@]2(COC)[C@H](O)C[C@H](OC)[C@@]34[C@@H]5C[C@@]6(O)[C@H](OC(=O)c7ccccc7)[C@@H]5[C@@](OC(C)=O)([C@@H]([C@H](OC)[C@H]23)[C@@H]14)[C@@H](O)[C@@H]6OC	-28%	7%
C[C@H]1[C@@H]2Cc3ccc(O)cc3[C@@]1(C)CCN2C	14%	18%[453 µM]
SMILES	EPAC1 agonist	EPAC2 antag
OC[C@@H](O)[C@H]1O[C@@H]2O[C@@H](C(Cl)(Cl)Cl)O[C@@H]2[C@H]1O	-15%	-23%
CC(C)(C)CC(C)(C)c1ccc(O)cc1	-211%	56µM*
CC(=O)O[C@H]1C[C@H](O[C@H]2[C@@H](O)C[C@H](O[C@H]3[C@@H](O)C[C@H](OC4CC[C@@]5(C)C(CC[C@@H]6[C@@H]5CC[C@]5(C)[C@@H](C7=CC(=O)OC7)[C@@H](O)C[C@]65O)C4)O[C@@H]3C)O[C@@H]2C)O[C@H](C)[C@H]1O[C@@H]1O[C@H](CO)[C@@H](O)[C@H](O)[C@H]1O (some centres undefined)	-2%	-6%
[H+].[H+].[Hg+2].[O-]B([O-])[O-].[c-]1ccccc1	-7%	4%
CC[C@H](C)[C@H]1O[C@]2(C=C[C@@H]1C)C[C@@H]1C[C@@H](C/C=C(\C)[C@@H](O[C@H]3C[C@H](OC)[C@@H](O[C@H]4C[C@H](OC)[C@@H](O)[C@H](C)O4)[C@H](C)O3)[C@@H](C)/C=C/C=C3\CO[C@@H]4[C@H](O)C(C)=C[C@@H](C(=O)O1)[C@]34O)O2	-42%	?
CCOP(=S)(OCC)SCn1c(=O)oc2cc(Cl)ccc21	5%	32µM*
CCC(=O)O[C@](Cc1ccccc1)(c1ccccc1)[C@H](C)CN(C)C	-103%	-3%[239 µM]
C[C@@]1(CO)[C@H](O)CC[C@@]2(C)[C@H]1CC[C@H]1C[C@@H]3C[C@@]12CC[C@]3(O)CO	-62%	63µM*
Nc1ccccc1C(=O)O	-7%	-1%
CCCCCCCCCC[N+](C)(C)CCCCCCCCCC	-78%	-29%
O=C1c2ccccc2-c2cccc3cccc1c23	112µM*	3%
CCOC(=O)[C@]12Cc3ccsc3[C@H]1N(Cc1ccccc1)C(=O)c1ccccc12	?	56µM*
CC1(C)[C@H](C=C(Cl)Cl)[C@H]1C(=O)OCc1c(F)c(F)cc(F)c1F	-6%	-22%
C[C@H]1[C@H]2Cc3ccc(O)cc3[C@]1(C)CCN2CCc1ccccc1	-9%	4%[239 µM]
CCC(OC(C)=O)C(CC(C)NC)(c1ccccc1)c1ccccc1 (centres undefined)	3%	-5%[239 µM]
CCCN(CCC)c1c([N+](=O)[O-])cc(S(N)(=O)=O)cc1[N+](=O)[O-]	-121%	40µM*
OC[C@@H](O)[C@H]1O[C@@H]2O[C@H](C(Cl)(Cl)Cl)O[C@@H]2[C@H]1O	-1%	-1%
CCCCCC[C@H]1C(=O)O[C@H](C)[C@H](NC(=O)c2cccc(NC=O)c2O)C(=O)O[C@@H](C)[C@@H]1OC(=O)CC(C)C	-67%	45µM*
CN[C@H]1C[C@@H](N)[C@H](O)[C@@H](O[C@@H]2O[C@H](CO)[C@H](O)[C@@H]3OC4(O[C@H]23)O[C@H](C(N)CO)[C@H](O)[C@H](O)[C@H]4O)[C@@H]1O (some centres undefined)	?	-16%
COc1cc2c(cc1-c1cc3cc4ccoc4cc3oc1=O)OCO2	5%	1.3µM*
Oc1cc[c]([Hg][Cl])cc1	0%	-11%
CC(C)=CCN1CC[C@@]2(C)c3cc(O)ccc3C[C@@H]1[C@@H]2C	-2%	16%[239 µM]
C#CCN1C(C)=C(C(=O)CCO)[C@@H](c2cccc(-n3oo3)c2)C(C(=O)OC)=C1C	?	20µM*
